The text below walks through data of PubChem BioAssay AID463082 (The Scripps Research Institute Molecular Screening Center, 2010).

The structures appear in SMILES notation. Screen size: about 330,000 compounds; about 4,900 (1.5%) were called active.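 Rule for the calls: active = inhibition above the mean inhibition across the screen plus 3 SD (cut at about 25% in these data); inactive = the rest.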 The sample as a whole holds a higher share of actives than the screen did.

In the experiment the target is Platelet-activating factor acetylhydrolase (Homo sapiens) (UniProt Q13093). In words: pPAFAH enzyme inhibitors, primary screen, biochemical, fluorescence polarization, human (AID 463082).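 Note: inhibitors block binding of the rhodamine activity-based probe so polarization drops; 0% = enzyme with DMSO and 100% = wells lacking pPAFAH.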 As to conditions: recombinant pPAFAH, FP-rhodamine probe fluorescence polarization; at 3.39 µM; stronger effect = higher value.
Chain of Platelet-activating factor acetylhydrolase (Homo sapiens) (Q13093 whole entry, looked up): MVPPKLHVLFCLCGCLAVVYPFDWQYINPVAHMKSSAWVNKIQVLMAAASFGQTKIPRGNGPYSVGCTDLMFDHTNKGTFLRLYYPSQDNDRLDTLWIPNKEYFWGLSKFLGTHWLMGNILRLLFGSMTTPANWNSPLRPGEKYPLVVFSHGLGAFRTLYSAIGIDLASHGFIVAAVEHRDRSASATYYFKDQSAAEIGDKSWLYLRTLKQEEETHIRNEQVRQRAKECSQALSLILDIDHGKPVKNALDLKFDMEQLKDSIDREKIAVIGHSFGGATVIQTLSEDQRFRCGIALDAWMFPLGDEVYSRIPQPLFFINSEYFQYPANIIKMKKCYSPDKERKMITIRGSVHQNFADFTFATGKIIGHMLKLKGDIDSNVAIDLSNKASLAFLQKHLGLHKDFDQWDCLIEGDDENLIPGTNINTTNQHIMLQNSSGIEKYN
On to `O=C(CCC1CCCCC1)Nc1cc(C(F)(F)F)ccc1N1CCOCC1`, for which the inhibition was 37.1% (active).

In the case of `Cc1cc(F)ccc1S(=O)(=O)Nc1ncnc2scc(-c3ccc(F)cc3)c12`, the inhibition is 30.3% (active). Take `Cn1nccc1NC(=O)Nc1ccc(OC(F)(F)F)cc1`: the inhibition is -4.08% (inactive). The value for `CN(C)S(=O)(=O)c1ccc(N2CCCC2)c(C(=O)Nc2cccc(F)c2)c1` was -2.43% (inactive). On to `O=C(COc1coc(CN2CCN(c3ccccc3)CC2)cc1=O)N1CCc2ccccc21`, for which the inhibition is -5.69% (inactive).

On to `COc1ccc(CN2C3CCCC2CC(NC(=O)c2cccc(F)c2)C3)cc1` (stereo unspecified), for which the inhibition is 0.56% (inactive).

On to `CC(=O)c1ccc(NC(=O)CCc2nnc3ccc(NCc4ccco4)nn23)cc1`, for which the inhibition is -0.96% (inactive). The value for `COC(=O)c1ccc(C(NC(=O)OCc2ccccc2)/C(F)=C/[C@@H](C)C(=O)O)cc1` (stereo partly specified) was 6.41% (inactive); that for `COc1ccc(S(=O)(=O)N(C)C[C@@H]2Oc3ccc(NC(=O)Nc4c(C)noc4C)cc3C(=O)N([C@H](C)CO)C[C@@H]2C)cc1` was 1.97% (inactive); that for `N#CC1=C(N)Oc2c(sc3ccccc23)C1c1ccco1` (stereo unspecified) was 26.5% (active). As to `Cc1ccccc1OCC(=O)NNC(=O)c1cc(S(=O)(=O)N(C)C)ccc1N1CCCC1`, the inhibition was -0.66% (inactive). The value for `CCC(C)Cn1c(O)cc2nn(-c3nc4ccccc4s3)c(=O)c-2c1C` (stereo unspecified) was 49.8% (active); that for `O=C(Nc1ccc(-c2ccc3nncn3n2)cc1)C1CCCCC1` was 3.72% (inactive). Regarding `CCN(C(=O)COC(=O)c1cc(NS(=O)(=O)c2ccc(Cl)c([N+](=O)[O-])c2)ccc1O)C1CCCCC1`, the inhibition was -1.02% (inactive). As for `COc1cccc(-c2coc3cc4oc(=O)c(CC(=O)O)c(C)c4cc23)c1`, the inhibition is 2.78% (inactive). Under `O=[N+]([O-])c1ccc(N2CCN(S(=O)(=O)c3ccccc3)CC2)cc1N1CCc2ccccc2C1` stands -4.15% (inactive).

Consider `CC(Oc1ccc(F)cc1F)C(=O)/C=C/N(C)C` (stereo unspecified), for which the inhibition is 0.46% (inactive). The value for `Cc1ccccc1C(=O)NC(=S)Nc1ccc(N2CCN(C(=O)c3ccccc3)CC2)cc1` was 8.73% (inactive). Under `O=C(Nc1cc(C(F)(F)F)ccc1Cl)c1cc2nc3c(c(C(F)(F)F)n2n1)CCCC3` stands 8.15% (inactive); under `CN(C(=O)CC1C(=O)NCCN1Cc1ccc(F)cc1Cl)C1CCCCC1` (stereo unspecified), -3% (inactive). Under `Cc1ccc(NC(=O)c2c(NC(=O)CCC(=O)O)sc3c2CCCCC3)cc1` stands 24.6% (active); under `Cn1cccc1C(C#N)c1ccccc1C#N` (stereo unspecified), 6.28% (inactive); under `CCOC(=O)[C@H]1[C@H]2COc3ccc(C)cc3[C@@H]2N2C(=O)CN(Cc3ccc(F)cc3)C(=O)[C@@]12C`, -0.02% (inactive). For `Cc1ccc(NC(=O)CN2CCCCC2)c2c1CC(C)(C)O2`, the inhibition was 1.85% (inactive). Take `COCCOC(=O)c1sc(=S)n(CCOC)c1N`: the inhibition was 27.2% (active). `O=C(NCc1ccccc1CN1CCCC1)c1cccc(S(=O)(=O)Nc2ccc(F)cc2)c1`: the inhibition was 31.6% (active).

Turning to `N#CC1=C(N)Oc2c(ccc3cccnc23)C1c1ccncc1` (stereo unspecified), the inhibition is 11.9% (inactive). Under `CCc1nnc(NC(=O)C2CC(=O)N(c3ccc4c(c3)OCCO4)C2)s1` (stereo unspecified) stands 2.68% (inactive).

With `C=CCn1c(=S)[nH]c2nc3c(cc2c1=O)COC(C)(C)C3`, the inhibition is -1.93% (inactive). For `CCOC(=O)C(C)Oc1cccc2c(=O)n(CC(=O)NCCc3ccc(OC)c(OC)c3)ccc12` (stereo unspecified), the inhibition was 0.87% (inactive).

Take `Cc1ccsc1/C=N/Nc1ccc(Cl)nn1`: the inhibition was 8.65% (inactive).

Regarding `COc1ccccc1-n1cn[nH]c1=S`, the inhibition was 6.13% (inactive).

For the compound `O=C(COC(=O)COc1cccc(F)c1)NCC1CCCCC1`, the inhibition is 7.16% (inactive). Regarding `O=C(NCc1ccccn1)c1ccc2nc(-c3ccco3)c(-c3ccco3)nc2c1`, the inhibition was 65.8% (active). The value for `O=C(Nc1cccn(Cc2c(Cl)cccc2Cl)c1=O)c1ccc(Cl)cc1` was -3.34% (inactive); that for `CCN(CC)S(=O)(=O)c1ccc2[nH]cc(C(=O)NCCc3ccccc3)c(=O)c2c1` was -0.23% (inactive). `O=C(NN=Cc1ccc(N2CCOCC2)cc1)c1cc2ccccc2cc1O`: the inhibition is 23.5% (inactive). In the case of `COc1cccc(CNC(=O)CCC2CCCN(C(=O)c3ccc(F)c(Cl)c3)C2)c1` (stereo unspecified), the inhibition was 42.8% (active). The value for `Cc1ccc(C(=O)NCC(=O)OCC(=O)NC2CCCCCCC2)cc1` was 9.66% (inactive). Under `Cc1ccc(C(=O)NC23CC4CC(CC(C4)C2)C3)c(Cl)c1` stands 5.48% (inactive); under `CONc1nc2nonc2nc1NOC`, 4.61% (inactive).

On to `CCOc1ccc(NS(=O)(=O)c2ccc(C(=O)NC3CCN(Cc4ccccc4)CC3)cc2)cc1`, for which the inhibition was 24.1% (inactive). Consider `COc1ccc(NC(=O)CNC(=O)Cc2ccccc2)cc1OC`, for which the inhibition is 1.61% (inactive). With `COc1ccccc1-n1c(-c2cc(-c3ccco3)[nH]n2)n[nH]c1=S`, the inhibition was 28.5% (active). The value for `CC(C)C[C@H](NC(=O)N1CCn2c1nc1ccccc12)C(=O)NC1CC1` was 1.86% (inactive); that for `CCOc1cccc2c1OC1(CCCCC1)N1N=C(c3cccnc3)CC21` (stereo unspecified) was 8.14% (inactive); that for `Cc1cccc(CCNS(=O)(=O)c2ccc(S(=O)(=O)NC3CCCC3)cc2)c1` was 27.3% (active). The value for `COc1cccc(CNC(=O)CCC2CCCN(C(=O)c3ccoc3C)C2)c1` (stereo unspecified) was 5.56% (inactive). Under `Cc1ccc(C2C3=C(Nc4[nH]n(-c5ccccc5)c(=O)c42)c2ccccc2C3=O)cc1` (stereo unspecified) stands 34.5% (active); under `Cc1ccsc1C(=O)OCC(=O)NCCc1ccccc1`, 2.4% (inactive); under `Cn1nc([N+](=O)[O-])nc1Sc1ccc(C(C)(C)C)cc1`, 8.17% (inactive).

As for `Cc1cc(SCc2c(F)cccc2Cl)nc(=O)[nH]1`, the inhibition was 1.8% (inactive). On to `Cc1ccc(-n2c(C)cc(/C=N/Nc3ccc([N+](=O)[O-])cn3)c2C)c(C)c1`, for which the inhibition is 8.84% (inactive).

Turning to `CC(C)NC(=O)C(=O)NCCN1CCN(S(=O)(=O)c2ccc(Cl)cc2)CC1`, the inhibition is 2.1% (inactive). The value for `CCc1ccc(-c2nn(-c3ccccc3)cc2CSC(=N)N)cc1` was 3.9% (inactive). Under `C[C@H](NC(=O)c1ccccc1Cl)C(=O)OCCOc1cccc(Cl)c1` stands 0.09% (inactive). The value for `Oc1c(Cl)cc(Cl)c(Cl)c1Cc1c(O)c(Cl)cc(Cl)c1Cl` was 68.2% (active); that for `Fc1ccccc1/C=C1\CCCC2=C1Nc1ncnn1C2c1ccccc1F` (stereo unspecified) was 14% (inactive); that for `COc1ccc(-n2cnnc2SCC(=O)Nc2cccc(S(N)(=O)=O)c2)cc1` was 3.84% (inactive). Regarding `O=C(CCCN1C(=O)CCC1=O)Nc1ccc(Cl)c(C(F)(F)F)c1`, the inhibition was 5.28% (inactive). Under `CC1c2nc3ccccc3n2C(CC(=O)NCCCN2CCOCC2)C(=O)N1Cc1ccccc1` (stereo unspecified) stands 3.44% (inactive); under `COc1cnc(-c2ccccn2)nc1Oc1ccc(C(C)(C)C)cc1`, 3.59% (inactive). Under `O=C(NCc1cccc(Cl)c1)C1CCN(c2nnc(N3CCCC3=O)s2)CC1` stands 3.53% (inactive); under `Cc1ccc(CSc2nsc(C)c2C#N)cc1`, 8.61% (inactive). Regarding `COc1cc(C(=O)Nc2oc(-c3ccccc3)c(-c3ccccc3)c2C#N)cc(OC)c1OC`, the inhibition is 4.29% (inactive). The value for `NC(=O)c1c(NC(=O)CSc2nnc(-c3ccco3)n2N)sc2c1CCCC2` was 24.9% (active).

Consider `C=CCNC(=O)COC(=O)c1ccccc1C(=O)N(C)C1CCCCC1`, for which the inhibition is -0.67% (inactive). For `Cc1onc(C(=O)NN)c1-c1csc(COc2ccccc2)n1`, the inhibition was -3.91% (inactive). The value for `Cc1ccc2cc(/C=N/Nc3ccc(C(=O)O)cc3)c(Cl)nc2c1` was 34% (active). The value for `CC(NS(=O)(=O)c1ccc(OCC(=O)N2CCCC2)cc1)c1ccccc1` (stereo unspecified) was 14.5% (inactive). For the compound `COc1ccc(C(=O)/C=C/c2cccnc2)c(OC)c1`, the inhibition was -1.82% (inactive). Take `Cc1ccc(C(=O)CN2C(=O)NC3(CCc4ccccc43)C2=O)c(C)c1` (stereo unspecified): the inhibition was -8.87% (inactive). For the compound `COc1cc(CN2CCC(C(N)=O)CC2)ccc1OCc1ccccc1`, the inhibition is 0.32% (inactive). For `CCN(CC(=O)Nc1ccc(OC)cc1)C(=O)c1ccc(=O)n(Cc2ccccc2)n1`, the inhibition was -1.18% (inactive). Under `Cc1ccc(C)c(NC(=S)NNC(=S)Nc2ccc(C(C)C)cc2)c1` stands 22.5% (inactive). `CC1(N2CCOCC2)CC2(O)C(=[N+]1[O-])CCc1nonc12` (stereo unspecified): the inhibition is 11.9% (inactive).

In the case of `COc1ccccc1C(=O)NC(=S)Nc1ccccc1N1CCCCC1`, the inhibition was 5.28% (inactive).

On to `CCOC(=O)c1ccc(NC(=O)C2CC(=O)N(c3ccc4c(c3)OCCO4)C2)cc1` (stereo unspecified), for which the inhibition is 29.3% (active).

Consider `O=C(Nc1ccc(Br)cc1)c1cc(S(=O)(=O)Nc2ccccn2)ccc1Cl`, for which the inhibition is 4.67% (inactive). Under `C=C(C)COc1ccc(-c2n[nH]c(C)c2-c2ccccc2OC)c(O)c1` stands 26.2% (active). As for `COc1ccccc1OCCNC(=O)C(CCSC)NC(=O)COc1ccccc1` (stereo unspecified), the inhibition was 1.04% (inactive).

In the case of `Cc1cc(C(=O)CSc2nc(N)cc(=O)[nH]2)c(C)n1CCc1ccc(Cl)cc1`, the inhibition is 69.6% (active). The value for `Cc1cccc(C)c1NC(=O)CNC(=O)C1CCCC1` was -3.74% (inactive); that for `CC(C)c1ccc(-c2noc(C3CCCN(S(C)(=O)=O)C3)n2)cc1` (stereo unspecified) was 26.1% (active).

As to `O=C(Nc1ccc(-c2csc(Nc3cccc(C(F)(F)F)c3)n2)cc1)c1cccc(C(F)(F)F)c1`, the inhibition was 28.4% (active). The value for `Cc1cccc(-n2c(C)cc(/C=N/NC(N)=S)c2C)c1` was -4.16% (inactive).

Turning to `C/C=C/C(=O)OCc1csc(CC(=O)Nc2ccccc2C)n1`, the inhibition is -0.07% (inactive). In the case of `Cc1ccc(Nc2c(F)c(F)c(F)c(F)c2C(=O)O)c(C)c1`, the inhibition is 8.5% (inactive). Take `CCOc1ccc(N(C)S(=O)(=O)c2cnc[nH]2)cc1`: the inhibition was 4.67% (inactive). The value for `CN(CC(=O)NC1CCCC1)S(=O)(=O)c1cnc[nH]1` was 5.78% (inactive). The value for `CCc1ccc(CN(C)Cc2nc(Cc3ccccc3)no2)nc1` was 1.77% (inactive).

One may read the inhibition as the change of the read-out against control, counted positive when it falls.
